This note sets out measurements from PubChem BioAssay.

Calls of active or inactive are those of the source.

Experiment [1] in a line: binders of probe aFSTL3 on microarray, primary screen, stem cell growth factor project, biochemical, small-molecule microarray, fluorescence 635/667 (AID 1064).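 Note: measures binding of the biotinylated anti-FSTL3 antibody to printed compounds.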 The settings on record: higher = more signal.
The nature of experiment [2]: binders from COS7 lysate, DM2A8 probe, primary screen, torsin A project, cell lysate, small-molecule microarray, fluorescence 635/667 (AID 1065). The settings on record: higher = more signal, COS7 lysate expressing mutant human TOR1A.
Experiment [3] in a line: binders of probe aFGF2 on microarray, primary screen, stem cell growth factor project, biochemical, small-molecule microarray, fluorescence 635/667 (AID 1067).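 Note: measures binding of biotinylated aFGF2 protein to printed compounds on slides; z-score merges feature fluorescence and signal-to-noise across triplicate slides.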 The settings on record: higher = more signal.
Experiment [4] is described as follows: binders of probe aFGF10 on microarray, primary screen, stem cell growth factor project, biochemical, small-molecule microarray, fluorescence 635/667 (AID 1071).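 Note: score merges 667 nm spot intensity and signal to noise from triplicate slides.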 The settings on record: higher = more signal.
The target of experiment [5] is Neurogenic locus notch homolog protein 2 (Homo sapiens) (UniProt Q04721). Kind of experiment: Notch2 binders on small-molecule microarrays, primary screen, biochemical, small-molecule microarray, 635 nm fluorescence, stem cell growth factors (AID 1073). The settings on record: Notch2 binding, higher = more signal.
Experiment [6] addresses Pro-neuregulin-1, membrane-bound isoform (Homo sapiens) (UniProt Q02297). Kind of experiment: NRG1 binders on small-molecule microarrays, primary screen, psychiatric disease protein project, biochemical, small-molecule microarray, fluorescence 635/667 (AID 1075).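 Note: score combines 667 nm spot fluorescence with signal to noise.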 The settings on record: NRG1 binding, 635 nm fluorescence, higher = more signal.
Experiment [7] has as its system Neuregulin-1 EGF-like domain. Kind of experiment: binders of neuregulin-1 EGF-like domain, primary screen, biochemical, small-molecule microarray, 635 nm fluorescence (AID 1081).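 Note: binding of the protein to compounds printed on small-molecule microarray slides.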 The settings on record: small-molecule microarray binding, higher = more signal.
A short description of experiment [8]: FRG1 promoter luciferase signal modulators, primary screen, FRG1 inhibition for FSHD, cell-based, C2C12 myotubes, firefly/Renilla luciferase, luminescence (AID 1084). The settings on record: higher = more signal, called active from +8 up or from −8 down.
Experiment [9] can be described thus: binders of probe aFST on microarray, primary screen, stem cell growth factor project, biochemical, small-molecule microarray, fluorescence 635/667 (AID 1086).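 Note: score merges 667 nm fluorescence with signal-to-noise of each printed compound spot.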 The settings on record: higher = more signal.
Experiment [10] in a line: binders of probe aHhip on microarray, primary screen, stem cell growth factor project, biochemical, small-molecule microarray, fluorescence 635/667 (AID 1087).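 Note: score merges spot fluorescence at 667nm with spot signal to noise ratio.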 The settings on record: higher = more signal.
The subject of experiment [11] is PRMT1 (protein arginine N-methyltransferase 1). Briefly: PRMT1 binders on small-molecule microarrays, primary screen, biochemical, small-molecule microarray, 635 nm fluorescence (AID 1088).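 Note: binding of Prmt1 protein to compounds spotted on small-molecule microarray slides.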 The settings on record: small-molecule microarray binding, higher = more signal.
A short description of experiment [12]: yeast growth modulation, basal conditions, primary screen, YJM789 clinical isolate, OD600, 24 h (AID 1089).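 Note: growth of clinical yeast isolate S. cerevisiae YJM 789 seeded 1000 cells per well; test concentration not given here.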 The settings on record: S. cerevisiae YJM789 growth, higher = more signal, called active from +8 up or from −8 down.
Experiment [13] is described as follows: fission yeast growth modulation, primary screen, strain 972, OD600, 24 h, no modulator (AID 1090).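 Note: basal condition with compound alone and no growth modifier present; test concentration not given here.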 The settings on record: S. pombe 972 growth, higher = more signal, called active from +8 up or from −8 down.
Experiment [14] can be described thus: S. cerevisiae growth modulation with rapamycin, primary screen, strain BY4716, OD600, 96 h (AID 1091). Note: test concentration not given here. The settings on record: higher = more signal, called active from +8 up or from −8 down.
Experiment [15] addresses Torsin-1A-interacting protein 2 (Homo sapiens) (UniProt Q8NFQ8). Briefly: LULL1 binders on small-molecule microarray, primary screen, cell lysate, human LULL1 lysate, 635/667 nm fluorescence (AID 1092).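 Note: probe is lysate of COS7 cells overexpressing human LULL1; score merges per-feature 667 nm fluorescence with signal-to-noise.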 The settings on record: hLULL1 lysate binding, 635 nm fluorescence, higher = more signal.
Experiment [16] is described as follows: E. coli growth modulation, two-sided OD650, primary screen, E. coli filamentation project, strain DRC41, 24 h (AID 1093).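 Note: MC1000 strain lacking acrAB efflux and sulA so SOS filamentation is blocked; test concentration not given here.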 The settings on record: OD650, 24 h, higher = more signal, called active from +8 up or from −8 down.
The nature of experiment [17]: small-molecule microarray binders of probe aLefty2, primary screen, biochemical, biotinylated probe, 635/667 nm fluorescence (AID 1094).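 Note: score merges spot fluorescence near 667 nm with spot signal-to-noise ratio.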 The settings on record: higher = more signal.
Experiment [18] deals with Noggin (protein binding on small-molecule microarray). Briefly: Noggin binders on small-molecule microarray, primary screen, biochemical, 635/667 nm fluorescence (AID 1095).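 Note: score merges 667 nm feature fluorescence with signal to noise over triplicate slides.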 The settings on record: 635 nm fluorescence, higher = more signal.
The target of experiment [19] is Neurogenic locus notch homolog protein 3 (Homo sapiens) (UniProt Q9UM47). Kind of experiment: NOTCH3 binders on small-molecule microarray, primary screen, biochemical, 635/667 nm fluorescence (AID 1096). The settings on record: NOTCH3 binding, 635 nm fluorescence, higher = more signal.
Experiment [20] can be described thus: small-molecule microarray binders of probe aEGFR, primary screen, biochemical, biotinylated probe, 635/667 nm fluorescence (AID 1097).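 Note: probe is a biotinylated anti-EGFR antibody binding compounds printed on slides; score combines fluorescence near 667 nm and signal to noise of each spot.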 The settings on record: higher = more signal.

Torsin-1A-interacting protein 2 (Homo sapiens), sequence (Q8NFQ8 whole entry, looked up): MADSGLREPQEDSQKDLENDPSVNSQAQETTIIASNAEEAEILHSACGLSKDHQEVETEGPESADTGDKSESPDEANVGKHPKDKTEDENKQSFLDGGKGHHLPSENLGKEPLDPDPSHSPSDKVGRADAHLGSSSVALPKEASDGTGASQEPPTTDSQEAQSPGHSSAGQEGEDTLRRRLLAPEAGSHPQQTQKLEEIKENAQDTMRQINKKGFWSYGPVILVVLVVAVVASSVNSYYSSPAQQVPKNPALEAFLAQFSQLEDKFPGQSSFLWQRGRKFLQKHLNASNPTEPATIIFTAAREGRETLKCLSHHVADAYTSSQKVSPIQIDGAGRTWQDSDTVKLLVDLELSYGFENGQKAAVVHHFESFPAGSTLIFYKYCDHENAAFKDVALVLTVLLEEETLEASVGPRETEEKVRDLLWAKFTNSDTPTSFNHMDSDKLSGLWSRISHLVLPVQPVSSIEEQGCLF
Pro-neuregulin-1, membrane-bound isoform (Homo sapiens), sequence (Q02297 whole entry, looked up, the tested form may be a part, canonical isoform): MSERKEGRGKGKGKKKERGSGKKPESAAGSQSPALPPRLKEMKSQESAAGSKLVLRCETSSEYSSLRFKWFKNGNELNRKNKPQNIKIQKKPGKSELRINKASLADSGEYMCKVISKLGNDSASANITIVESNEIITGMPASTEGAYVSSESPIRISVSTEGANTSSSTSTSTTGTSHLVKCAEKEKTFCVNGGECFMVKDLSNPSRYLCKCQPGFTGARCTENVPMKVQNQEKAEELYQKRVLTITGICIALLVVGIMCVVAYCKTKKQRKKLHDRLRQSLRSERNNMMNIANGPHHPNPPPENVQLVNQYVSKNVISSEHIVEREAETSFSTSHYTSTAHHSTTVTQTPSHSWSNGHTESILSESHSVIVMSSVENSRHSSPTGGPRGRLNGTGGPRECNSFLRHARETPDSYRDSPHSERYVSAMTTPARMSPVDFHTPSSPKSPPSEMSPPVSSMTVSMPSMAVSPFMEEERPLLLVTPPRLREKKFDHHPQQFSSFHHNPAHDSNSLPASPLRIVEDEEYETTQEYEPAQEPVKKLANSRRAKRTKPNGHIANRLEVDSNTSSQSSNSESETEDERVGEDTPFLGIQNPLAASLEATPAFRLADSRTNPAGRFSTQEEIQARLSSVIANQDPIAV
Neurogenic locus notch homolog protein 2 (Homo sapiens), sequence (Q04721 whole entry, looked up, canonical isoform): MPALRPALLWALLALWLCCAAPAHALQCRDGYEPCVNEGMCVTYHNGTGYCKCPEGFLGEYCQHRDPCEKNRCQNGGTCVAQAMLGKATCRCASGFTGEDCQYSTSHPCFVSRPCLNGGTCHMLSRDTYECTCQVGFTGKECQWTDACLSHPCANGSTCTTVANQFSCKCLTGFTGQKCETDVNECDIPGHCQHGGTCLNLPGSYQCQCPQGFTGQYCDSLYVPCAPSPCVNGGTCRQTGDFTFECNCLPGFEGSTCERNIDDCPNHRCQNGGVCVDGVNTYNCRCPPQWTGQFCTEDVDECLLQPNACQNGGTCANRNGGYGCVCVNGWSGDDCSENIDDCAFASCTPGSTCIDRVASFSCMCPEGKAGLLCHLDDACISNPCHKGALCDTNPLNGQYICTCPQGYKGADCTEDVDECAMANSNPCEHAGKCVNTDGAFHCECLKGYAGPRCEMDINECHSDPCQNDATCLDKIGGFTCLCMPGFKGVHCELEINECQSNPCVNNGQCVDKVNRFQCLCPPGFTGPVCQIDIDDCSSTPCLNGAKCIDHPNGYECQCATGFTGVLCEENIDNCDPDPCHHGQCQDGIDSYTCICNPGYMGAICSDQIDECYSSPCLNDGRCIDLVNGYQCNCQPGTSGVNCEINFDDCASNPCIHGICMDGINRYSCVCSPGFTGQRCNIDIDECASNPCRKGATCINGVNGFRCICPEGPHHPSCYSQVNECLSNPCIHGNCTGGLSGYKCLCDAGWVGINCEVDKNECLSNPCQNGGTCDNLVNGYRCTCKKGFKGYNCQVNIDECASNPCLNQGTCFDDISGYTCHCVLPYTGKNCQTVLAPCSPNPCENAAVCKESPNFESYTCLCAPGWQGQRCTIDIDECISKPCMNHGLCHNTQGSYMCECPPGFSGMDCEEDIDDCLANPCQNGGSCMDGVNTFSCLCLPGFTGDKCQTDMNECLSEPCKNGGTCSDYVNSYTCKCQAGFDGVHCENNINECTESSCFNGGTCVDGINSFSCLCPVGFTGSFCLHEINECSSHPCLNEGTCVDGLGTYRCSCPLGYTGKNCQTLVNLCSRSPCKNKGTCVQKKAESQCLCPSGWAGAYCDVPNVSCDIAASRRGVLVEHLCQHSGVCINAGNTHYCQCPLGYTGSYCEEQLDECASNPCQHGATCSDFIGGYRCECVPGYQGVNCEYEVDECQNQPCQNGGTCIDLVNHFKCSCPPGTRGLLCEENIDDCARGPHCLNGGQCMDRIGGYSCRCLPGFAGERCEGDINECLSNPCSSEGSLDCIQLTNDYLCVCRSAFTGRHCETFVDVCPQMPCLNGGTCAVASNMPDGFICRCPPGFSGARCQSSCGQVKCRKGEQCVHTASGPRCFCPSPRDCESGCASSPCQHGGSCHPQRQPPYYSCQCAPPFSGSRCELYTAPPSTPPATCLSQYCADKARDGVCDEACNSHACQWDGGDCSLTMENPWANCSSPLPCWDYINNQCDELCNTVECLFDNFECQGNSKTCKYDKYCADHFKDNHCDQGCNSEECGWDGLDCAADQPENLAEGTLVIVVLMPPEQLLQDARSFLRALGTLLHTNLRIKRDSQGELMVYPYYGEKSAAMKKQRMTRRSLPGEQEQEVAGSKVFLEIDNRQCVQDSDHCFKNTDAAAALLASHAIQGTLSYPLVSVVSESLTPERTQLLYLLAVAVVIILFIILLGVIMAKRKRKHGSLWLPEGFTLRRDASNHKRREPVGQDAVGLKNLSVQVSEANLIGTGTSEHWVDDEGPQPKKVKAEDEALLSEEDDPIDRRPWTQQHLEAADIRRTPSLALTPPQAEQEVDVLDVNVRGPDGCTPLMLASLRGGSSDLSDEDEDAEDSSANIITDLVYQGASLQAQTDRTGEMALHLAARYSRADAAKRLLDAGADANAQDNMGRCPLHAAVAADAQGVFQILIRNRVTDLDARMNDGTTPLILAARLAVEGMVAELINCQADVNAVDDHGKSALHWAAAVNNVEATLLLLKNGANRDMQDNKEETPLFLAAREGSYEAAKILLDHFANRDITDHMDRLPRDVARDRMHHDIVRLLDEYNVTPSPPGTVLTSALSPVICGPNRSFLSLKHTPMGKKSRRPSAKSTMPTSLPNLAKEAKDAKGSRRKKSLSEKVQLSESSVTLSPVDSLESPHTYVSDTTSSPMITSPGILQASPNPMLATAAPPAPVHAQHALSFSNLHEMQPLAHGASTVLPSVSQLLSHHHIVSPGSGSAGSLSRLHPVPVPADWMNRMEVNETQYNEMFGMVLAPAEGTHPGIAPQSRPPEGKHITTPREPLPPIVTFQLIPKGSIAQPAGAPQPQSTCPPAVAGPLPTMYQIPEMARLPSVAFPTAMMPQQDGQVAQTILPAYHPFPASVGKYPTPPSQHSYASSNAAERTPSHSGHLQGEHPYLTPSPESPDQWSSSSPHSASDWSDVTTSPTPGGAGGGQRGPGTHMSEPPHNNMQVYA

With `COc1ccc(CCNC(=O)[C@@H]2c3ccccc3C(=O)N(Cc3ccccc3C(F)(F)F)[C@H]2c2ccc(CO)cc2)cc1`, the composite z-score in experiment [1] was 0.114; in experiment [2], 1.02; in [3], 0.0292; in experiment [4], 0.0105; in experiment [5], -0.354; in experiment [6], 1.2. Besides, the composite z-score in experiment [7] was 0.472; in experiment [9], -0.211; in [10], -0.134; in experiment [11] it was 0.77; in [15] it was 2.92; in experiment [17], 0.0258. Also, the composite z-score in experiment [18] is -0.185; in [19], -0.0818; in [20], -0.216. In addition, the z-score was -0.646 (inactive) in [8]; -0.0666 (inactive) in experiment [12]; 0.057 (inactive) in [13]; -0.0429 (inactive) in [14]; 0.415 (inactive) in [16].
As to `O=C1c2ccccc2[C@](Cc2ccccc2I)(C(=O)NCC(F)(F)F)[C@H](c2ccc(CO)cc2)N1Cc1ccccc1`, the composite z-score is -0.213 in experiment [1]; -0.0086 in [2]; 0.0363 in experiment [3]; 0.15 in experiment [4]; 1.39 in experiment [5]; 1.12 in experiment [6]. For the same compound, the composite z-score in experiment [7] was 1.21; in experiment [9], 0.585; in [10], 0.0734; in [11], 1.55; in experiment [15] it was 2.45; in experiment [17] it was -0.0907. Further, the results for the composite z-score in [18], in experiment [19] and in experiment [20] were 0.444, 1.16 and -0.0679, respectively. Further, the z-score in [8] is -0.508 (inactive); in experiment [12] it was -0.943 (inactive); in [13] it was -0.732 (inactive); in experiment [14], -0.666 (inactive); in [16], 0.29 (inactive).
As for `COCCOC(=O)N1C(=O)[C@@]2(c3cc(C#Cc4ccc(OC)cc4)ccc31)[C@H](C(=O)N1CCc3cc(OC)c(OC)cc3C1)[C@H]1C(=O)O[C@H](c3ccccc3)[C@H](c3ccccc3)N1[C@@H]2c1ccc(OCCO)cc1`, the composite z-score in experiment [1] was -0.172; in experiment [2] it was 0.454; in experiment [3], -0.0567; in experiment [4] it was 0.452; in experiment [5] it was 1.22; in experiment [6], 0.62. Moreover, the composite z-score is 1.16 in [7]; 0.0478 in [9]; 0.0623 in [10]; 1.33 in [11]; 1.32 in [15]; -0.104 in [17]. The composite z-score worked out at 1.22 in experiment [18], 1.15 in experiment [19] and 0.0343 in experiment [20]. For the same compound, the z-score in experiment [8] was 1.36 (inactive); in [12], 2.2 (inactive); in [13], 1.36 (inactive); in experiment [14], 5.75 (inactive); in experiment [16] it was 0.816 (inactive).
As to `C=CCC(OC(C)=O)[C@@H]1[C@@H](N(Cc2ccc(-c3ccccc3)cc2)C(=O)Cc2ccc(OC)cc2)c2cc(OCCCO)ccc2N1C(=O)c1ccc(-c2ccccc2)cc1` (stereo not given in full), the composite z-score was -0.0141 in experiment [1]; 0.253 in experiment [2]; -0.0158 in [3]; -0.0965 in experiment [4]; -0.137 in experiment [5]; 0.275 in experiment [6]. Also, the composite z-score in experiment [7] was 0.0056; in experiment [9] it was 0.0321; in experiment [10], 0.259; in experiment [11], -0.0413; in [15] it was 0.182; in experiment [17], 0.152. For the same compound, the composite z-score is -0.0829 in experiment [18], -0.255 in experiment [19] and -0.0488 in experiment [20]. Moreover, the z-score in experiment [8] is -1.24 (inactive); in [12] it was -0.445 (inactive); in [13], -0.512 (inactive); in experiment [14], -0.542 (inactive); in [16], 1.23 (inactive).
With `COC(=O)[C@@]1(Cc2ccc(OC)cc2)[C@H]2c3cc(C(=O)N4CCCC4)n(Cc4ccc(C)o4)c3C[C@H]2CN1C(=O)c1ccccc1`, the composite z-score in experiment [1] was 0.833; in experiment [2], -0.0673; in [3], 0.218; in experiment [4], 1.15; in experiment [5], 1.62; in [6] it was 1.83. The composite z-score was 0.266 in [7]; 1.05 in experiment [9]; -0.116 in [10]; 0.622 in experiment [11]; 3.24 in experiment [15]; 0.292 in experiment [17]. Also, the composite z-score turned out to be 0.355 in experiment [18], 1.07 in experiment [19] and 0.0059 in experiment [20]. Moreover, the z-score in experiment [8] was 8.22 (active); in experiment [12] it was -19.7 (active); in experiment [13] it was -15.7 (active); in experiment [14] it was -2.14 (inactive); in experiment [16], -0.715 (inactive).
On to `COC(=O)[C@@]1(Cc2ccc(F)cc2)[C@H]2c3cc(C(=O)N(C)C)n(CCSCCO)c3C[C@H]2CN1C(=O)c1ccccc1`, for which the composite z-score worked out at 0.304 in experiment [1]; 0.273 in [2]; 0.203 in experiment [3]; 0.487 in [4]; 1.36 in experiment [5]; 1.95 in [6]. Also, the composite z-score is 0.943 in experiment [7]; 0.568 in experiment [9]; -0.0029 in experiment [10]; 0.0793 in experiment [11]; 2.72 in experiment [15]; 0.0126 in [17]. Moreover, the composite z-score is -0.443 in experiment [18], 0.229 in [19] and -0.162 in experiment [20]. The z-score was 1.29 (inactive) in experiment [8]; 0.125 (inactive) in [12]; 0.642 (inactive) in experiment [13]; -0.0109 (inactive) in experiment [14]; 0.162 (inactive) in experiment [16].
